# Assay outcomes as filed in PubChem BioAssay.
# VP16 counter: VP16 counterscreen qHTS for inhibitors of ROR gamma transcriptional activity; AID 2546, 2010; Drosophila S2 Gal4-VP16 UAS-luciferase, luminescence, 20 h; 310,000 tested, 3.5% active; Potency, µM (titrated, usually from 53.6 µM), without a hit: top-dose activity, negative = inhibition, most hits filed as inhibitors;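 also: Gal4-VP16 expression switched on by copper sulfate through the metallothionein promoter; potency is read from the fitted curve at half-maximal effect; % is scaled to controls: 0 for no effect and ±100 for the full control effect; nearly all actives have a fitted effect of over 50% in size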
# Chronic BCR inh: qHTS Assay to Find Inhibitors of Chronic Active B-Cell Receptor Signaling. ABC-DLBCL IkBa-CBG/CBR reporter, luminescence ratio, 4 h. Potency, µM (highest dose often 46.1 µM), for inactives: at the top dose activity change, negative = inhibition, usual class: inhibitors. 340,000 tested, 0.05% active; active = well fitted inhibition curve with a large enough effect in the signal ratio, with a control signal flat, not every such curve was filed as active; inconclusive = small, poorly fitted or top-dose-only effect, or effect the other way, or a change in a side signal; the % refers to the signal ratio;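 also: potency is read from the fitted curve at half-maximal effect; plate controls were basal doxycycline-induced cells for no effect and cells given 10 µM MG132 for full effect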
#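 Doxycycline induced both beetle luciferases in TMD8 lymphoma cells; IKK-driven degradation limits the IkappaBalpha-fused green signal, while red luminescence normalises for cell number and nonspecific effects. Compounds tested up to 46 uM, 4 hrs.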
# MCF10A rerep: A quantitative high throughput screen for small molecules that induce DNA re-replication in MCF 10a normal breast cells; MCF 10A DNA re-replication, Hoechst nuclear intensity, 48 h; Potency, µM (doses to about 46.1 µM), for the others: at the top dose activity, positive = re-replication, most hits filed as activators; 350,000 tested, 2.9% active; also: potency is read from the fitted curve at half-maximal effect; % of control where 0% means no effect; nearly all actives have a fitted effect of over 50% in size
# SW480 rerep: A quantitative high throughput screen for small molecules that induce DNA re-replication in SW480 colon adenocarcinoma cells; 340,000 tested, 1.8% active; SW480 DNA re-replication, Hoechst DNA content imaging, 48 h; Potency, µM (top dose mostly 46.1 µM), for inactives: top-dose re-replication activation, actives largely listed as activators; also: potency is read from the fitted curve at half-maximal effect; % of control where 0% means no effect; nearly all actives have a fitted effect of over 55% in size
#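 First, 250 cells per well were seeded. Next, compound or vehicle (23 nL) was pinned in, plates sat 48 hr at 37 C. Finally Hoechst was added for 40 min before fluorescence scanning.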
# Giardia killer: Small Molecules that selectively kill Giardia lamblia: qHTS; Giardia lamblia trophozoite viability; activity change, % at 7.66 µM, hits read low; 340,000 tested, 0.15% active; AID 540267, 2011; in the data active = activity change below about -80%; inconclusive = between about -30% and that limit;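 also: parasites exposed to compound for two days anaerobically before the ATP read; % is scaled to controls: 0 for no effect and ±100 for the full control effect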
#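 Trophozoite viability was measured as ATP-dependent luminescence, read 15-30 min after reagent addition. Before that, parasites at 100 cells/well were exposed to compounds for 48 h, anaerobically, at 37 deg C.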
# RORgamma inh: qHTS for inhibitors of ROR gamma transcriptional activity | Nuclear receptor ROR-gamma (Mus musculus), P51450 | Drosophila S2 Gal4-RORgamma UAS-luciferase reporter, 20 h | Potency, µM (doses to about 53.6 µM), inactives show at the highest dose activity change, negative = inhibition, actives largely listed as inhibitors | 310,000 tested, 5.4% active | AID 2551, 2010; also: potency is read from the fitted curve at half-maximal effect; % is scaled to controls: 0 for no effect and ±100 for the full control effect; nearly all actives have a fitted effect of over 60% in size
# Target sequence (P51450 whole entry, looked up, the tested form may be a part): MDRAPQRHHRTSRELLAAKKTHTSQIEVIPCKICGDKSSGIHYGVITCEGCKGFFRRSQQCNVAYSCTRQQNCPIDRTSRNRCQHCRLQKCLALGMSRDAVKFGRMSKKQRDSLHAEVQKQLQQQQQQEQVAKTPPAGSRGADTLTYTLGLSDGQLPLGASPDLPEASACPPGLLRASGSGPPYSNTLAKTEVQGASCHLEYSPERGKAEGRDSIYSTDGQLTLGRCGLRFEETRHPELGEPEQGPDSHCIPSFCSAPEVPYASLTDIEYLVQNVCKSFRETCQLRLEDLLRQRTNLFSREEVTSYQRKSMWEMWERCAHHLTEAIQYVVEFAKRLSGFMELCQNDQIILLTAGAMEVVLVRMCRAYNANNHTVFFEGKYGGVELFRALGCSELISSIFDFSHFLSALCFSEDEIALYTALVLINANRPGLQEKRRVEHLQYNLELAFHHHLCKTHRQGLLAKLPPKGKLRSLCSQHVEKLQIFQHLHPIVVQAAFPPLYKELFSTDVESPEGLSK
#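 Luciferase reporter read in Schneider cells carrying Gal4-RORγ (mouse) and UAS-Photinus luciferase; cells given compound 1 h before 700 uM copper sulfate induction, then incubated 20 h at ambient temperature.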
# * marks the source's active call; other numbers are inactive results; ? = inconclusive; . = no result shown; [ ] = another dose, or the depositor's remark. Compounds with a hit are over-represented: about 8.3% of the library has one in this group of screens. Unless noted, calls follow the shape of the dose curve; as a rule, active = well fitted curve in the direction sought with a large enough effect; inconclusive = small, poorly fitted or top-dose-only effect, or another doubt; inactive = no such curve, though single readings can be large; an effect the other way counts as inactive or inconclusive.
SMILES,VP16 counter,Chronic BCR inh,MCF10A rerep,SW480 rerep,Giardia killer,RORgamma inh
COC(=O)NC(=C(Cl)Cl)S(=O)(=O)c1ccccc1,18µM*,.,7.3µM*,?,8,10µM*
N#CCCn1c(O)c(N=NC(=O)CNC(=O)c2cccs2)c2ccccc21,-9%,?,-6%,-7%,-7,-2%
N#Cc1c(-c2ccccc2)cc(-c2ccccc2)nc1SCCC(=O)O,-4%,9%,?,4%,-14,-1%
C/C(Cn1nnc([N+](=O)[O-])n1)=N\NC(=O)c1cccc(Cl)c1,?,?,3%,-7%,2,10µM*
N#CSCC(=O)c1cccc2ccccc12,?,?,18µM*,?,-14,11µM*
CCOC(=O)c1nnc(-c2ccccc2)nc1NC,-10%,?,2%,-3%,-7,12%
CCCC[C@@H]1C[C@H]1C(NC(=O)c1ccccc1)c1ccc(C(F)(F)F)cc1 (stereo partly drawn),?,.,.,.,.,16µM*
N#CC1(Nc2ccc(Br)cc2)CCCC1,.,.,15%,-1%,-10,.
Cn1c(NC(=O)c2cccnc2)nc2ccccc21,-4%,-12%,1%,-2%,1,?
CCn1nc(NC(=O)c2ccccn2)c2cc3cc(C)ccc3nc21,7.1µM*,2%,24%,?,-3,5µM*
Cn1nnc(NC(=S)NC(=O)c2ccc(-c3ccc(Br)cc3)o2)n1,5µM*,?,-12%,-1%,-15,0.71µM*
c1ccc2c(Nc3nc(N4CCOCC4)c4ccccc4n3)cccc2c1,?,?,18µM*,?,6,-13%
COc1ccc(C2=NN(c3nc(-c4ccc(CNC(C)=O)cc4)cs3)C(c3ccco3)C2)cc1 (stereo not drawn),-7%,12%,2.6µM*,?,-2,-14%
C[C@H](NC(=O)c1nc[nH]c1C(=O)N[C@@H](Cc1ccccc1)C(=O)OCc1ccccc1)c1ccccc1,7.9µM*,?,?,6%,40,4.5µM*
O=C(COC(=O)Cc1ccc(Cl)cc1)NCc1ccco1,.,0%,-1%,-4%,17,.
CC(C)CC(=O)N1CCN(S(=O)(=O)c2ccc(Cl)cc2)CC1,-8%,-7%,-6%,-9%,13,15%
CCOc1ccc(NC(=O)/C(C=Nc2ccccc2)=C(\C)O)cc1,-8%,-24%,3%,-6%,0,7%
c1ccc(Oc2ccc(-c3ccnc4nc(N5CCOCC5)nn34)cc2)cc1,-3%[10 µM],0%,18µM*,16µM*,0,?
COc1ccc([N+](=O)[O-])cc1C1NN=C(c2ccccc2O)S1 (stereo not drawn),-12%,?,?,-2%,-11,-45%
N[C@@H](CCCCNC(=O)CCCC[C@@H]1SC[C@H]2NC(=O)N[C@H]12)C(=O)O,-7%,.,.,.,.,9%
Cc1cccc(Nc2nnc(SCC(=O)Nc3ccccc3[N+](=O)[O-])s2)c1C,-15%,-5%,6%,.,-17,18µM*
COc1ccc2ccccc2c1/C=N/NC(=O)c1nnn(-c2nonc2N)c1C(C)C,?,1%,?,-7%,-5,?
COc1cc([N+](=O)[O-])ccc1NC(=O)Cc1ccccc1,-2%,2%,0%,?,22,15%
